Experimental data as given in PubChem BioAssay.
Several values for one entry are separate records, joined by “and”; a condition that tells them apart may be missing. Equal values may be shown once. Activity calls are given as the source filed them.

Key:
[1] = target: Albumin (Bos taurus) (UniProt P02769); test: bovine serum albumin binders on microarray, profiling panel, artefact control for SMM control protein annotation, biochemical, small-molecule microarray, Alexa647 label, 635/667 nm fluorescence (AID 1118); details: BSA-A647 binding, fluorescence 635 nm, higher = more signal;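 further: score merges 667 nm emission intensity and signal-to-noise per printed compound spot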
[2] = small-molecule microarray binders of probe aXIP, primary screen, biochemical, NeuroSMM set, 635/667 nm fluorescence (AID 1119); details: higher = more signal, called active from +8 up or from −8 down;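 further: probe is the protein aXip251-270 applied at 1 µg/mL to compound-printed slides; binding of probe to printed compounds measured as 667 nm fluorescence plus signal to noise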
[3] = small-molecule binders of probe aNOTCH3, primary screen, biochemical, small-molecule microarray, 635/667 nm fluorescence (AID 1120); details: higher = more signal;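 further: probe is a biotin-tagged antibody raised against NOTCH3 rather than NOTCH3 protein; score merges spot fluorescence near 667 nm with spot signal to noise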
[4] = small-molecule binders of probe aNOTCH2, primary screen, biochemical, small-molecule microarray, 635/667 nm fluorescence (AID 1121); details: higher = more signal;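 further: score merges feature fluorescence read at 667 nm with its signal to noise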
[5] = target: Carbonic anhydrase 2 (Homo sapiens) (UniProt P00918); test: CAII small-molecule binders, profiling panel, biochemical, small-molecule microarray, Alexa647-labelled CAII (AID 1122); details: CAII-A647 binding fluorescence, higher = more signal
[6] = COS7 lysate on small-molecule microarray, probe aHis, 635 nm (AID 1123); details: COS7 cell lysate, fluorescence, higher = more signal;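 further: z-score combines 667nm fluorescence intensity with signal-to-noise per printed compound spot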
[7] = compound binding in COS7 lysate, probe aLAP1, primary screen, cell lysate, small-molecule microarray (AID 1124); details: probe aLAP1, fluorescence, higher = more signal;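 further: lysate comes from COS7 cells expressing LAP1 and is applied at 0.3 µg/mL; score merges spot fluorescence near 667 nm with signal-to-noise over triplicate slides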
[8] = system: Sam68 (KHDRBS1); test: Sam68 small-molecule binders, primary screen, biochemical, small-molecule microarray, 635 nm fluorescence (AID 1125); details: small-molecule microarray binding, higher = more signal;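 further: score merges 667 nm channel intensity with signal to noise over triplicate slides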
[9] = system: Chordin-like protein 2 (CHRDL2); test: CHRDL2 small-molecule binders, primary screen, biochemical, small-molecule microarray, 635 nm fluorescence (AID 1126); details: small-molecule microarray binding, fluorescence 635 nm; higher = more signal;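 further: printed compound slides probed with Chrdl2 protein at 4 µg/mL for 1 h at 4 C; score merges 667 nm emission intensity with signal to noise over three replicate slides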
[10] = target: Concanavalin-A (Canavalia ensiformis) (UniProt P02866); test: ConA small-molecule binders, primary screen, artefact control for SMM control protein annotation, biochemical, small-molecule microarray, Alexa647 label, 635 nm (AID 1127); details: ConA-A647 binding fluorescence, higher = more signal;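 further: z combines 667 nm emission intensity with signal-to-noise across three replicate slides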
Concanavalin-A (Canavalia ensiformis), sequence (P02866 whole entry, looked up): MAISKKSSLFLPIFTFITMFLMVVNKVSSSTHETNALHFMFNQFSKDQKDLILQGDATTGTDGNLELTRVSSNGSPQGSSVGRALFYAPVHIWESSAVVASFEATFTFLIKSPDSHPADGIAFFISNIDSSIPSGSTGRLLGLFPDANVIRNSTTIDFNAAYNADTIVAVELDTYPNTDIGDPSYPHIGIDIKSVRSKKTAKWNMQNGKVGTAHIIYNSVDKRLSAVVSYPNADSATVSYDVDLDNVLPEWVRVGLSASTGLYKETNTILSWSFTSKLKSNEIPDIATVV

Albumin (Bos taurus), sequence (P02769 whole entry, looked up): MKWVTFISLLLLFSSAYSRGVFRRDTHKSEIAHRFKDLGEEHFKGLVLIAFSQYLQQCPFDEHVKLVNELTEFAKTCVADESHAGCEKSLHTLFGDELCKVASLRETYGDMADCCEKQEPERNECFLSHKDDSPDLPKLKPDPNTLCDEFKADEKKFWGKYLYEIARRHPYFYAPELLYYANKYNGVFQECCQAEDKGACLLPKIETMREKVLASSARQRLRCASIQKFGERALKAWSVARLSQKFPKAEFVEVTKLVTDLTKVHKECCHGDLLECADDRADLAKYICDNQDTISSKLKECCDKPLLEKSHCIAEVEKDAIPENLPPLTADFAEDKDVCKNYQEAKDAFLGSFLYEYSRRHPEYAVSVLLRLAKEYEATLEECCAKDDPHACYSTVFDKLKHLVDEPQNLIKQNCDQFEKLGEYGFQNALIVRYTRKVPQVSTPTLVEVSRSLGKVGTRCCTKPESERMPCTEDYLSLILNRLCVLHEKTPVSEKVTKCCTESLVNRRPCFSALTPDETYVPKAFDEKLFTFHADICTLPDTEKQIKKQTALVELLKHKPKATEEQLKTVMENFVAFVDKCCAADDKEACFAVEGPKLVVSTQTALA

| SMILES | composite z-score [1] | composite Z-score [2] | composite z-score [3] | composite z-score [4] | composite z-score [5] | composite z-score [6] | composite z-score [7] | composite z-score [8] | composite z-score [9] | composite z-score [10] |
| --- | --- | --- | --- | --- | --- | --- | --- | --- | --- | --- |
| C=CCN1C(=O)[C@]2(O[C@H](CCn3cc(CCO)nn3)[C@@H]([Si](C)(C)c3ccc(OC)cc3)[C@@H]2C)c2cc(N3C(=O)c4cccc5cccc3c45)ccc21 | 0.558 and 0.668 | 0.729 (inactive) and 0.573 (inactive) | 0.0522 and 0.0259 | -0.106 and -0.162 | 0.227 and 0.417 | 1.88 and 0.772 | 0.163 and -0.46 | 1.2 and 0.787 | 0.431 and 0.191 | 1.08 and 1.06 |
| C=CC[C@@H](O)c1ccc(O)c2ccccc12 | -0.0028 and -0.264 | 1.21 (inactive) and -0.181 (inactive) | 0.347 and 0.0296 | -0.0523 and -0.153 | 0.524 and 0.379 | 1.18 and 1.3 | 0.207 and -0.0872 | 1.04 and 1.08 | 1.38 and 1.23 | 0.89 and 0.565 |
| CCOC(=O)c1ccc(NC(=O)O[C@H]2[C@H](OC(=O)Nc3ccccc3)[C@H](OC(=O)Nc3ccccc3)[C@@H](OC)O[C@@H]2CO)cc1 | 0.783 and 0.754 | 1.13 (inactive) and 0.14 (inactive) | 0.583 and 0.228 | 0.121 and -0.0858 | 0.46 and 0.771 | 2.66 and 2.3 | 0.708 and 1.11 | 1.31 and 1.3 | 0.292 and 0.142 | 1.19 and 1.15 |
| C=CC[C@H](O)c1ccc(OCCO)cc1 | 0.787 and -0.0212 | -0.745 (inactive) and 0.156 (inactive) | -0.382 and -0.319 | -0.169 and -0.296 | 0.725 and 0.843 | -0.263 and -1.45 | -0.22 and -0.782 | -0.769 and -2.69 | -0.978 and 0.193 | -1.3 and -1.2 |
| C=CCN(Cc1ccccc1)C(=O)C1N(c2c(Cl)cccc2CO)C(=O)C2C(C(=O)O)C3C=CC21O3 (stereo not given) | -1.52 and -0.682 | -0.874 (inactive) and -0.317 (inactive) | -0.425 and -0.352 | -0.168 and -0.261 | -0.774 and 0.32 | -0.908 and -0.629 | -0.628 and -0.742 | -1.89 and -1.02 | -3.43 and -1.44 | -1.31 and -1.79 |
| C=CCN(Cc1ccccc1)C(=O)C1N(c2ccc(CCO)cc2)C(=O)C2C(C(=O)O)C3C=CC21O3 (stereo not given) | -1.88 and -0.419 | -0.364 (inactive) and -0.371 (inactive) | -0.393 and -0.575 | -0.201 and 0.0434 | 0.942 and 0.937 | -0.361 and -0.701 | -0.418 and -0.931 | -1.15 and -1.08 | -1.61 and -3.84 | -1.82 and -1.97 |
| COC(=O)C1=C(C)N(Cc2ccccc2)C2=C(C(C)=O)[C@H](c3ccccc3)[C@@](O)(C(=O)OC)C(=O)N2[C@@H]1c1ccccc1 | 0.695 and -0.583 | 0.124 (inactive) and 0.115 (inactive) | -0.0362 and -0.182 | -0.0907 and -0.124 | 0.301 and -0.459 | 0.275 and -0.666 | -0.209 and -0.312 | 1.17 and -1.23 | 0.564 and 0.437 | 0.365 and -0.139 |
| COc1ccc(COC(=O)NN=C2C[C@@H](O)[C@@H](O)[C@@H]3[C@@H]4C(=O)N(C(C)(C)C)C(=O)[C@@H]4CC[C@H]23)cc1 | 0.682 | 1.08 (inactive) | -0.194 | -0.0001 | 0.633 | 0.7 | 1.51 | 1.22 | 0.0955 | -0.457 |
